From PubChem BioAssay (Tox21)
“And” between values parts separate entries of the source, which are not always exact repeats. Equal entries are not always repeated. Results filed as inconclusive are left out. A number with no mark means an inactive call. The source made the active and inactive calls. The call rests on the fitted dose curve.

test: qHTS assay to identify small molecule agonists of the AP-1 signaling pathway (AID 1159526); conditions: ME-180 (cervical carcinoma) AP-1-bla reporter, beta-lactamase FRET ratio, 5 h; series mostly up to 76.8 µM
On the % scale 0 is the no-effect control and ±100 the full control effect.

SMILES | outcome | activation
C=C(C)C(=O)O[C@H]1C[C@@H]2CC[C@@]1(C)C2(C)C | inactive | 
O=S1(=O)CC=CC1 | inactive | 
Oc1cccc2ccccc12 | inactive | 
CC(=O)c1ccccc1 | inactive | 
C=C(C)C(=O)OCCOCCOCCOC(=O)C(=C)C | inactive | 
O=C(O)CCCCCCCCCCC(=O)O | inactive | 
O=c1[nH]c(=O)n([C@H]2CCCO2)cc1F | inactive | 
CC(C)c1ccc(S(=O)(=O)O)cc1 | inactive | 
O=[N+]([O-])c1ccc(/C=C/c2ccc([N+](=O)[O-])cc2S(=O)(=O)O)c(S(=O)(=O)O)c1 | inactive | 
O=C=NCCCCCCN=C=O | inactive | 
OCc1cccnc1 | inactive | 
COc1ccc2cc([C@H](C)C(=O)O)ccc2c1 | inactive | 
C[Si](O[Si](C)(C)C)O[Si](C)(C)C | inactive | 
C/C=C1/CC2C=CC1C2 (centres undefined) | inactive | 
CC1CCC2CC1C2(C)C (centres undefined) | inactive | 
O=C(CC(C(=O)OC1CCCCC1)S(=O)(=O)O)OC1CCCCC1 (centres undefined) | inactive | 
C[C@H]1C[C@H]2[C@@H]3CCC4=CC(=O)C=C[C@]4(C)[C@@]3(F)[C@@H](O)C[C@]2(C)[C@@]1(O)C(=O)CO | inactive | 
c1ccc2c(c1)ccc1ccccc12 | inactive | 
CCN(CC)CCCC(C)Nc1ccnc2cc(Cl)ccc12 (centres undefined) |  | 0.84% [at 6.97 µM] and -1.42% [at 15.8 µM]
CCCCCC/C(C=O)=C\c1ccccc1 | inactive | 

SMILES | outcome | activation
C=C(C)C(=O)Nc1ccc(Cl)c(Cl)c1 | inactive | 
CCCCC(CC)COC(=O)C(C#N)=C(c1ccccc1)c1ccccc1 (centres undefined) | inactive | 
CCCCCCCCCCCCOCCO | inactive | 
OCCOCCOCCO | inactive | 
CN(C)CCCN | inactive | 
CCCCN(CCCC)CCCC | inactive | 
O=C(O)c1ccccc1C(c1ccc(O)cc1)c1ccc(O)cc1 | inactive | 
CCCCCC1=CCCC1=O | inactive | 
O=C(O)c1ccc2c(c1)C(=O)OC2=O | inactive | 
N[C@@H](Cc1cc(I)c(Oc2cc(I)c(O)c(I)c2)c(I)c1)C(=O)O | inactive | 
O=C(O)c1cc(O)c(O)c(O)c1 | inactive | 
c1c[nH]cn1 | inactive | 
c1ccc2scnc2c1 | inactive | 
CC(=O)Nc1ccccc1 | inactive | 
C#CCN(C)Cc1ccccc1 | inactive | 
CCCCCCCCCC | inactive | 
O=C(O)[C@H](O)[C@@H](O)[C@H](O)[C@H](O)CO |  | 7.9% [at 2.72 µM]
O=C(Oc1ccccc1)c1ccccc1 | inactive | 
CC(c1cc2ccccc2s1)N(O)C(N)=O (centres undefined) | inactive | 
